High-throughput results: PubChem, Broad Institute
Sampled rows, rich in hits. Any-hit rate of the full collection: about 1.5%.
CFTR F508del cor: F508del CFTR correction, initial screen, CFBE line, single point | activity (quench increase), % at 7.58 µM | AID 720511, 2013 | hit rate 0.36% among 350,000 | CFBE cells, YFP halide quenching; stimulated with forskolin plus potentiator P3; % fluorescence drop versus neutral controls;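 active = mean added fluorescence quench of at least 8% versus neutral control, with both replicates also reaching 8%; inconclusive = only one of the mean or replicate conditions met; inactive = mean below 8% and not both replicates reaching 8%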;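 note: cells transiently co-express mutant CFTR-F508del with the halide-sensitive YFP; corrector assay measuring rescue of mutant channel to the surface after 24 h compound exposure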
dFosB activator: activators of delta FosB homodimer, primary screen, biochemical, fluorescence polarization, TAMRA-CDK5 oligo, single point | Protein FosB (Mus musculus), P13346 | purified delta FosB; percent of positive-control signal above neutral wells | activation, % at 25 µM | hit rate 0.99% among 340,000;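 active = mean activation above about 17%, with every replicate also reaching it, limit read from the data, passing the limit was not always enough; inconclusive = only one of the two conditions met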
Target sequence (P13346 whole entry, looked up): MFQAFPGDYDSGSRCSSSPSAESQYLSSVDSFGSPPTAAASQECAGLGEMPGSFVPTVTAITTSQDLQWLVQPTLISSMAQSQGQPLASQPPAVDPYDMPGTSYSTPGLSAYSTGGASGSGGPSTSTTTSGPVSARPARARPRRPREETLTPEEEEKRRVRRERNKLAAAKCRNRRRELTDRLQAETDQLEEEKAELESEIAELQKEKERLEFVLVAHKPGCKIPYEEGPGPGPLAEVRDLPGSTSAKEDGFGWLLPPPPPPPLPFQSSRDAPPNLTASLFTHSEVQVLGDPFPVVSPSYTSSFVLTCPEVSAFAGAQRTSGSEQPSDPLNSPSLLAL
N-glyco inh: increase of ERlucT glycosylation luciferase signal, primary screen, N-linked glycosylation inhibitor project, D54 ERlucT cells, luminescence, set 2; D54 ERlucT glycosylation luciferase reporter, 24 h; percent of 100 nM tunicamycin response; reporter increase, % at 12.5 µM; hit rate 0.23% among 360,000; AID 588692, 2011;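 active = mean luciferase reporter signal, scaled so untreated is 0 and the glycosylation-blocking control 100, at or above a set limit in every replicate; inconclusive = mean reaches the limit but not every replicate does; inactive = mean below the limit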;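 note: luciferase carries N-glycosylation sites so blocking glycosylation raises the light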
PvdQ inh: P. aeruginosa PvdQ acylase inhibitors, primary screen, biochemical, fluorescence, plate reader and imaging, single point | PvdQ acylase [Pseudomonas aeruginosa LESB58] | purified PvdQ acylase | inhibition, % at 10 µM | hit rate 0.063% among 340,000 | AID 488965, 2010; in the data active = inhibition above about 30%, passing the limit was not always enough; inconclusive = no clear call, values can overlap the other calls
RAD52 anneal inh: RAD52 DNA annealing inhibitors, primary screen, biochemical, FRET, single point, set 2; recombinant RAD52 DNA annealing, FRET fluorescence; inhibition, % at 18.7 µM; hit rate 0.46% among 360,000;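 active = every replicate showing at least 50% inhibition; inconclusive = mean inhibition at least 50% but not in every replicate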
Target sequence (P43351 whole entry, looked up): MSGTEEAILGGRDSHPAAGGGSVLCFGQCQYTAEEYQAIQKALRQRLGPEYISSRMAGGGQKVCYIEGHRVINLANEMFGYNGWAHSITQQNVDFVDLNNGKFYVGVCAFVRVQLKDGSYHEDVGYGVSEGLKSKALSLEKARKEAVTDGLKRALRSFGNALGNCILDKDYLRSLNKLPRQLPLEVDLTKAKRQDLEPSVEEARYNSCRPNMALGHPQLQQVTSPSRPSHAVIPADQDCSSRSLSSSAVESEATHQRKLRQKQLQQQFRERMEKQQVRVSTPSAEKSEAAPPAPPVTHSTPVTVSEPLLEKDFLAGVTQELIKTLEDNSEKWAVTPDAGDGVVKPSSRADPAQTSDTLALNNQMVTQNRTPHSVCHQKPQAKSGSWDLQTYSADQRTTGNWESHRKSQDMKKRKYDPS
RAD54 inh: inhibitors of human RAD54 branch migration, primary screen, biochemical, fluorescence, single point. DNA repair and recombination protein RAD54-like (Homo sapiens), Q92698. RAD54 Holliday junction branch migration, FAM/BHQ fluorescence. inhibition, % at 10.4 µM. hit rate 0.14% among 360,000. AID 602329, 2012;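 active = mean normalized replicate activity at least 40 and at least half of replicates scoring 40 or more; inconclusive = only one of the two criteria met; inactive = mean below 40 and under half of replicates reaching 40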;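 note: inhibitors cause a drop in the FAM fluorescence signal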
Large screens that a line does not name were inactive; ! = not confirmed by another sample.

C#CCOCCOCCOCCNc1nc(N2CCN(C(=O)C([C@@H](C)O)n3cc([C@@H](N)CCCCN)nn3)CC2)nc(N2CCN(C(=O)[C@H](CCC(=O)O)n3cc([C@@H](N)[C@H](C)CC)nn3)CC2)n1 (stereo partly specified)	none
Cc1ccc(C(=O)NC(=C(Cl)Cl)S(=O)(=O)c2ccccc2)cc1	N-glyco inh inconclusive (no result: RAD54 inh)
COc1ccc(-c2cc(NC=O)c3ncc(-c4ccc(OC)c(OC)c4)n3c2)cc1OC	none (no result: CFTR F508del cor, dFosB activator, PvdQ inh)
CC(=O)Nc1ccc(S(=O)(=O)Nc2cccc(-c3nc4cc(C)ccc4o3)c2)cc1	CFTR F508del cor 11
COc1cc2nc(N3CCN(c4cc(C)ccc4C)CC3)nc(N)c2cc1OC	dFosB activator 79
Cc1ccc(-c2nc3ncccc3o2)cc1NC(=O)c1ccc([N+](=O)[O-])o1	N-glyco inh 36 (no result: CFTR F508del cor, RAD52 anneal inh)
COc1cccc(-c2cnc3c(c2)C(=O)N([C@H](C)CO)C[C@@H](C)[C@@H](CN(C)C(=O)Nc2c(C)noc2C)O3)c1	none (no result: dFosB activator, N-glyco inh, PvdQ inh)
CN(C)CCNC(=O)c1ccccc1-c1cc2ccccc2c(=O)o1	none
CCc1ccc(-c2nc(C(N)=O)c3[nH]c(=O)n(-c4ccccc4OC)c3n2)cc1	CFTR F508del cor 8.9
CCC(=O)Nc1ccc2c(c1)OC[C@@H](C)N(C(=O)CC1CC1)C[C@@H](C)[C@H](OC)CN(C)C2=O	none (no result: dFosB activator, N-glyco inh, PvdQ inh)
CC(OC(=O)c1ccc(NC(=O)CC#N)cc1)C(=O)NC(=O)NC1CCCCC1 (stereo unspecified)	dFosB activator 58
COCC(=O)Nc1ccc2c(c1)C(=O)N(C)C[C@@H](OC)[C@H](C)CN(Cc1ccccn1)[C@H](C)CO2	none (no result: dFosB activator, N-glyco inh, PvdQ inh)
CCOc1ccc(NC(=O)COC(=O)c2cc([N+](=O)[O-])ccc2N2CCOCC2)cc1	none (no result: RAD54 inh)
CC(/C=C1\SC(=O)N(CC(=O)Nc2ccc(O)cc2)C1=O)=C\c1ccccc1	none
CCN1CCN(c2ccc(S(=O)(=O)N3CCCCC3)cc2NC(=O)c2cccc(C(F)(F)F)c2)CC1	dFosB activator 21
Cc1ccccc1NC(=O)CN1C(=O)S/C(=C/c2cccnc2)C1=O	none
CCOc1ccc(-n2c(C)cc(C(=O)CCl)c2C)cc1	N-glyco inh 41
COc1cc(-c2noc(C)c2/C=C/c2ccc(OC(C)=O)cc2)cc(OC)c1OC	N-glyco inh 27.1
CCNC(=O)[C@H]1[C@H](CO)[C@H]2Cn3c(ccc(-c4ccccc4)c3=O)[C@@H]1N2Cc1cccnc1	none (no result: dFosB activator, N-glyco inh, PvdQ inh)
O=C(CCN1C(=O)/C(=C/c2ccccc2)SC1=S)Nc1ccccn1	none
O=C(NC1CCCCC1)c1cc(Cl)ccc1[N+](=O)[O-]	PvdQ inh 62 (no result: CFTR F508del cor, RAD52 anneal inh)
O=C(COC(=O)c1c2c(nc3ccccc13)/C(=C\c1cccs1)CCC2)Nc1ccccc1	none (no result: RAD54 inh)
c1ccc(-c2nccc(-c3ccc(-n4cnc5ccccc54)cc3)n2)cc1	dFosB activator 130 (no result: CFTR F508del cor, RAD52 anneal inh)
COc1ccc(NC(=O)O/N=C/c2ccccc2)cc1	dFosB activator 16.4
O=C(C[C@H]1CC[C@@H](NC(=O)C2CCOCC2)[C@@H](CO)O1)NCC1CC1	none (no result: dFosB activator, N-glyco inh, PvdQ inh, RAD54 inh)
Cc1ccc(-c2ccc(C3[C@H]4CNC[C@@H]3N4S(=O)(=O)c3cccc(C)c3)cc2)cc1 (stereo partly specified)	RAD52 anneal inh 53.7! (no result: dFosB activator, N-glyco inh, PvdQ inh, RAD54 inh)
CN(C)S(=O)(=O)c1ccc(N2CCCC2)c(C(=O)Nc2nc3ccccc3s2)c1	N-glyco inh 90
CCc1cccc(NC(=O)COC(=O)c2cc([N+](=O)[O-])ccc2N2CCOCC2)c1	CFTR F508del cor 9.1 (no result: RAD54 inh)
COc1ccc(C(=O)NC(=C(Cl)Cl)S(=O)(=O)c2ccc(C)cc2)cc1	dFosB activator 23, N-glyco inh 27
Oc1[nH]c2ccccc2c1N=Nc1nc(Nc2ccccc2)nc(N2CCOCC2)n1	dFosB activator 47.1
O=c1cc(-c2ccc(O)c(O)c2)oc2cc(O[C@@H]3O[C@H](CO)[C@@H](O)[C@H](O)[C@H]3O)cc(O)c12	dFosB activator 18.7 (no result: CFTR F508del cor, RAD52 anneal inh)
Cc1cccc(N(C)S(=O)(=O)c2ccc(-c3cc(C)no3)s2)c1	CFTR F508del cor 12, N-glyco inh inconclusive
CCOc1ccccc1NC(=O)CC1SC(=N)N(c2ccccc2)C1=O (stereo unspecified)	CFTR F508del cor 15 (no result: dFosB activator, N-glyco inh, PvdQ inh, RAD54 inh)
O=C1c2ccccc2C(=O)N1Cc1cnc(N2CCN(c3ccccc3)CC2)s1	CFTR F508del cor 11.0, N-glyco inh inconclusive (no result: RAD54 inh)
COc1cccc(S(=O)(=O)Nc2ccc3c(c2)[C@H]2C[C@@H](CC(=O)NCC(F)(F)F)O[C@@H](CO)[C@H]2O3)c1	none (no result: dFosB activator, N-glyco inh, PvdQ inh)
CN(C)S(=O)(=O)c1ccc(N2CCCC2)c(C(=O)Nc2nc(-c3ccc(F)cc3)cs2)c1	none (no result: CFTR F508del cor)
Cc1ccc(S(=O)(=O)N[C@@H]2CC[C@@H](CC(=O)NCCN3CCCCC3)O[C@@H]2CO)cc1	none (no result: dFosB activator, N-glyco inh, PvdQ inh)
Nc1nonc1-n1nnc(C(=O)N/N=C/c2ccccc2)c1CSc1ccc(Cl)cc1	none (no result: CFTR F508del cor, RAD52 anneal inh, RAD54 inh)
CCOC(=O)c1ccc(Nc2ncccc2[N+](=O)[O-])cc1	PvdQ inh 44
c1ccc(Nc2nc(N3CCCC3)nc(N3CCOCC3)n2)cc1	none
C(=C\c1nnc2c3ccccc3ncn12)/c1ccccc1	none (no result: CFTR F508del cor, RAD54 inh)
C[C@@H]1CN([C@H](C)CO)C(=O)c2cccc(NS(=O)(=O)c3ccc(F)cc3)c2O[C@@H]1CN(C)C(=O)Nc1cccc2ccccc12	none (no result: dFosB activator, N-glyco inh, PvdQ inh)
O=c1cc(CN2CCN(C/C=C/c3ccccc3)CC2)c2cc(O)c(-c3ccccc3)cc2o1	dFosB activator 65.5 (no result: CFTR F508del cor, RAD52 anneal inh)
Cc1noc(C)c1S(=O)(=O)N(C)C[C@@H]1Oc2ccc(NC(=O)NC3CCCCC3)cc2CC(=O)N([C@H](C)CO)C[C@H]1C	none (no result: dFosB activator, N-glyco inh, PvdQ inh)
COc1cccc(CNC(=O)C[C@H]2CC[C@@H](NS(=O)(=O)c3ccccc3OC)[C@@H](CO)O2)c1	none (no result: dFosB activator, N-glyco inh, PvdQ inh)
COc1ccc(CN2C[C@H](C)[C@@H](OC)CN(C)C(=O)c3cc(NC(=O)c4nc5ccccc5s4)ccc3OC[C@H]2C)cc1	none (no result: dFosB activator, N-glyco inh, PvdQ inh)
CO[C@H]1CN(C)C(=O)c2cc(NC(=O)C3CCC3)ccc2OC[C@H](C)N(Cc2cccnc2)C[C@H]1C	none (no result: dFosB activator, N-glyco inh, PvdQ inh)
CNC[C@@H]1Oc2cc(C#Cc3ccc(OC)cc3)ccc2S(=O)(=O)N([C@@H](C)CO)C[C@H]1C	none (no result: dFosB activator, N-glyco inh, PvdQ inh)
C[C@@H]1CN([C@H](C)CO)C(=O)c2cc(NC(=O)Nc3ccccc3)ccc2O[C@@H](C)CCCCO[C@H]1CN(C)Cc1ccc2c(c1)OCO2	RAD52 anneal inh 61.4 (no result: dFosB activator, N-glyco inh, PvdQ inh)
Cc1ccc(Cl)cc1NC(=O)Cn1cc(C(F)(F)F)cc(Cl)c1=O	none (no result: CFTR F508del cor)
O=C(Nc1ccc(C2=NCCN2)cc1)c1ccc(C(=O)Nc2ccc(C3=NCCN3)cc2)c([N+](=O)[O-])c1	dFosB activator inconclusive, RAD52 anneal inh 104 (no result: RAD54 inh)
CCN1CCC(O)(/C=C/c2ccc(C(C)C)cc2)C(C(=O)/C=C/c2ccc(C(C)C)cc2)C1 (stereo unspecified)	dFosB activator 54 (no result: RAD54 inh)
